Assay results reported in PubChem BioAssay.
Several values for one entry are separate records, joined by “and”; a condition that tells them apart may be missing. Equal values may be shown once. Activity calls are given as the source filed them. Unless noted, the rule behind the calls is not given here.

Columns and labels:
[1] = compounds altering circadian rhythm period length – cell-based, LOPAC library, luminescence reporter (AID 2774); conditions: circadian reporter cells, at 7 µM, actives lie on both sides;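 note: values are relative to mean of DMSO wells on each plate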
[2] = compounds altering viability of human ES cells (AID 493140); conditions: human embryonic stem cell survival screen; stronger effect = higher value;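 note: cells exposed to compounds for four days before counting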
[3] = P. berghei load reduction in hepatocytes – cell-based, HepG2, luciferase luminescence, HepG2 viability, primary screen (AID 624349; in the data active = parasite load remaining mostly below about 12%, no sharp cut-off; inactive = mostly above about 10%;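 note: 100% = mean of DMSO negative control wells on the same plate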); conditions: P. berghei liver stage in HepG2, luciferase luminescence, concentration not given here; parasite load remaining: stronger effect = lower value; viability: measured here: HepG2 viability without parasites
[4] = test system: Hepatitis C virus NS3 helicase; experiment: blockers of NS3h binding to ssDNA – biochemical, fluorescence polarization, LOPAC1280 library, primary screen (AID 687035; in the data active = inhibition above about 37%); conditions: Purified HCV NS3 helicase, Cy5-dT15 ssDNA binding fluorescence polarization; stronger effect = higher value; concentration not given here
[5] = compounds altering Cy5-DNA-NS3h complex signal – biochemical, LOPAC1280, artefact control for HCV NS3 helicase inhibitor project (AID 687037); conditions: Cy5-DNA-NS3h complex fluorescence interference counterscreen
[6] = Wnt pathway potentiators raising nuclear beta-catenin – imaging, WNT3A-conditioned medium, mouse C2C12, NPC library, primary screen (AID 1117326; in the data active = nuclear beta-catenin stimulation mostly above about 4.2%, no sharp cut-off; inactive = mostly below about 10%); conditions: stronger effect = higher value
[7] = signal quenchers or enhancers, Cy5 substrate/SSB – biochemical, NIH Clinical Collection, E. coli SSB, artefact control for HCV NS3 helicase inhibitor project (AID 743268); conditions: Cy5-oligo bound E. coli SSB, fluorescence interference
[8] = test system: Hepatitis C virus NS3 helicase; experiment: blockers of NS3h binding to DNA – biochemical, fluorescence polarization, NIH Clinical Collection, primary screen (AID 743270); conditions: NS3 helicase binding to Cy5-dT15 DNA, stronger effect = higher value, concentration not given here
[9] = target: Single-stranded DNA-binding protein (Escherichia coli (strain K12)) (UniProt P0AGE0); experiment: SSB-ssDNA binding inhibitors – biochemical, fluorescence polarization, NIH Clinical Collection, counter-screen for HCV NS3 helicase inhibitor project (AID 743271; in the data active = inhibition above about 28%); conditions: E. coli SSB-DNA binding, stronger effect = higher value, concentration not given here
[10] = compounds distorting NS3 helicase fluorescence signal – biochemical, NIH Clinical Collection, artefact control for HCV NS3 helicase inhibitor project (AID 743272); conditions: fluorescence interference counterscreen, HCV NS3 helicase assay; stronger effect = lower value;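 note: HCV NS3 helicase with a Cy5 labelled single stranded DNA probe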
[11] = test system: Neuropilin-2 / VEGF-C interaction (human); experiment: small molecules blocking Neuropilin-2/VEGF-C interaction – biochemical, microplate binding format, z-score (AID 743281); conditions: microplate NRP2/VEGF-C binding assay; stronger effect = lower value

SMILES | period change [1] | survival [2] | parasite load remaining [3] | viability [3] | inhibition [4] | fluorescence ratio (interference) [5] | nuclear beta-catenin stimulation ([6]; at 10 µM) | nuclear beta-catenin stimulation ([6]; stimulation, at 2 µM) [%] | fluorescence ratio [7] | inhibition [8] | inhibition [9] | fluorescence ratio [10] | z-score [11]
CNC1(C)C2CCC(C2)C1(C)C (configuration not stated) | 0.19 h (inactive) | 42 (inactive) | 95.9% (inactive) and 84% (inactive) | 76% and 101% | 0% (inactive) | 0.9 (inactive) | 0.3% (inactive) | -2.6 | – | – | – | – | –
CN1CCC(=C2c3ccccc3C=Cc3ccccc32)CC1 | 0.015 h (inactive) | 13.7 (inactive) | – | – | -1% (inactive) | 1 (inactive) | 3.3% (inactive) | 1.3 | 0.97 (inactive) | -2.84% (inactive) | -0.39% (inactive) | 0.96 (inactive) | -0.162 (inactive)
COc1cc(-c2ccc(=O)[nH]n2)ccc1OC(F)F | -0.1 h (inactive) | 1.92 (inactive) | 107% (inactive) and 103% (inactive) and 31.7% (inactive) | 78.6% and 72.5% | – | – | 2% (inactive) | 0.9 | 0.99 (inactive) | -2.77% (inactive) | -0.87% (inactive) | 0.94 (inactive) | -0.623 (inactive)
CC1(C)NC(=O)N(c2ccc([N+](=O)[O-])c(C(F)(F)F)c2)C1=O | 0.085 h (inactive) | 0.917 (inactive) | 54.2% (inactive) and 50.4% (inactive) and 7.05% (inactive) | 92.2% and 99% and 125% | -2% (inactive) | 1 (inactive) | -0.3% (inactive) | 2.1 | – | – | – | – | –
COc1ccccc1N1CCN(CC(O)COc2cccc3ccccc23)CC1 (configuration not stated) | 0.04 h (inactive) | 8.25 (inactive) | 54.9% (inactive) and 58.6% (inactive) and 42.9% (inactive) | 66.8% and 61.4% and 114% | -2% (inactive) | 1 (inactive) | 1.5% (inactive) | 1.7 | 0.97 (inactive) | 5.15% (inactive) | 5.29% (inactive) | 0.89 (inactive) | 1.13 (inactive)
O=C1CCc2cc(OCCCCc3nnnn3C3CCCCC3)ccc2N1 | 0.02 h (inactive) | – | 56.8% (inactive) and 129% (inactive) and 31.4% (inactive) | 104% and 87.2% and 96.2% | -1% (inactive) | 1 (inactive) | 1.1% (inactive) | 1 | – | – | – | – | –
C[C@@](Cc1ccc(O)c(O)c1)(NN)C(=O)O | 0.03 h (inactive) | – | 47.3% (inactive) | 129% | – | – | -1.9% (inactive) | -0.3 | – | – | – | – | –
NC(N)=NC(=O)Cc1c(Cl)cccc1Cl | 0.09 h (inactive) | 7.33 (inactive) | 29.4% (inactive) and 52.8% (inactive) and 54.1% (inactive) | 118% and 76.4% and 154% | 1% (inactive) | 1 (inactive) | -0.4% (inactive) | 2.6 | – | – | – | – | –
C[C@]12C=CC(=O)C=C1CC[C@H]1[C@@H]3C[C@@H](O)[C@](O)(C(=O)CO)[C@@]3(C)C[C@H](O)[C@@]12F | -0.51 h (inactive) | 13.9 (inactive) | 59.1% (inactive) and 78.5% (inactive) and 29.4% (inactive) | 105% and 93.7% and 75% | -2% (inactive) | 1 (inactive) | -1.1% (inactive) | -0.2 | – | – | – | – | –
CCOC(=O)C1=C[C@]2(CC)CCCN3CCc4c(n1c1ccccc41)[C@@H]32 | 0 h (inactive) | 5.33 (inactive) | – | – | -2% (inactive) | 1 (inactive) | 0.9% (inactive) | -0.3 | – | – | – | – | –
c1cnc(N2CCN(Cc3ccc4c(c3)OCO4)CC2)nc1 | -0.05 h (inactive) | 3.67 (inactive) | 105% (inactive) and 100% (inactive) and 31.2% (inactive) | 78.5% and 71.3% and 101% | -1% (inactive) | 1 (inactive) | 0.7% (inactive) | 4.1 | 1.01 (inactive) | -5.94% (inactive) | -0.87% (inactive) | 0.96 (inactive) | -0.0568 (inactive)
Nc1nc2c(ncn2COC(CO)CO)c(=O)[nH]1 | -0.27 h (inactive) | 3.83 (inactive) | 53.7% (inactive) and 86.2% (inactive) and 12.5% (inactive) | 114% and 95.7% and 65% | -2% (inactive) | 1 (inactive) | 1.2% (inactive) | 1.2 | 1.03 (inactive) | -3.18% (inactive) | -2.76% (inactive) | 1.02 (inactive) | –
NCCS(=O)(=O)O | -0.23 h (inactive) | – | 52.5% (inactive) | 97.6% | -4% (inactive) | 0.9 (inactive) | 5.3% (inactive) | 2.5 | – | – | – | – | –
CCCCNc1c(C(=O)OCC)c(C)nc2c1cnn2CC | 0.105 h (inactive) | 17.3 (inactive) | 80.1% (inactive) | 77.6% | -5% (inactive) | 1 (inactive) | -0.5% (inactive) | 1.7 | – | – | – | – | –
Cc1[nH]c(=O)c(C#N)cc1-c1ccncc1 | -0.005 h (inactive) | 9.17 (inactive) | 79.2% (inactive) and 78.4% (inactive) and 15.3% (inactive) | 69% and 68.9% and 65.5% | -3% (inactive) | 1 (inactive) | 0.1% (inactive) | 0.4 | 1.05 (inactive) | -4.36% (inactive) | -3.18% (inactive) | 1.02 (inactive) | 0.188 (inactive)
NCCS | 0.02 h (inactive) | – | 22.7% (inactive) and 38.2% (inactive) | 94.3% and 106% | -2% (inactive) | 1 (inactive) | 0.2% (inactive) | 3.8 | – | – | – | – | –
COC(=O)Nc1nc2ccc(C(=O)c3cccs3)cc2[nH]1 | -0.58 h (inactive) | 1.17 (inactive) | – | – | -5% (inactive) | 0.9 (inactive) | 80.4% (active) | 81.3 | – | – | – | – | –

SMILES | period change [1] | survival [2] | parasite load remaining [3] | viability [3] | inhibition [4] | fluorescence ratio (interference) [5] | nuclear beta-catenin stimulation ([6]; at 10 µM) | nuclear beta-catenin stimulation ([6]; stimulation, at 2 µM) [%] | fluorescence ratio [7] | inhibition [8] | inhibition [9] | fluorescence ratio [10] | z-score [11]
CN1CCN(C2=Nc3ccccc3Oc3ccc(Cl)cc32)CC1 | -0.045 h (inactive) | 12 (inactive) | – | – | -3% (inactive) | 1 (inactive) | 1.4% (inactive) | -0.5 | 0.97 (inactive) | 1.19% (inactive) | 2.21% (inactive) | 0.92 (inactive) | -0.0658 (inactive)
C[n+]1cc2c3c(ccc2c2ccc4cc5c(cc4c21)OCO5)OCO3 | -0.18 h (inactive) | 1.33 (inactive) | -0.155% (inactive) and -0.085% (inactive) | 0.535% and 0% | -2% (inactive) | 1 (inactive) | 32.4% (inactive) | 1.3 | – | – | – | – | –
CCN1CCC[C@H]1CNC(=O)c1cc(S(N)(=O)=O)ccc1OC | -0.035 h (inactive) | – | 118% (inactive) and 67.6% (inactive) | 78.9% and 220% | -1% (inactive) | 1 (inactive) | -1.5% (inactive) | 0.2 | 1.03 (inactive) | 0.4% (inactive) | 6.06% (inactive) | 0.97 (inactive) | -0.132 (inactive)
CN1[C@@H]2CC[C@H]1CC(OC(=O)C(O)c1ccccc1)C2 (some centres not stated) | – | 24.7 (inactive) | – | – | – | – | -0.1% (inactive) | -2.6 | – | – | – | – | –
Oc1ccc(OCc2ccccc2)cc1 | – | 3.58 (inactive) | 144% (inactive) | 102% | – | – | 2.5% (inactive) | 1.1 | – | – | – | – | –
COc1ccccc1OCC(O)CN1CCN(CC(=O)Nc2c(C)cccc2C)CC1 (configuration not stated) | 0 h (inactive) | – | – | – | -7% (inactive) | 0.9 (inactive) | 2.5% (inactive) | 1.4 | 1.02 (inactive) | -3.56% (inactive) | -4.72% (inactive) | 0.9 (inactive) | 0.514 (inactive)
O=C1C(=O)c2ccccc2C(O)=C1C1CCC(c2ccc(Cl)cc2)CC1 (configuration not stated) | – | 8.83 (inactive) | – | – | – | – | 2.2% (inactive) | -1 | – | – | – | – | –
Cc1ccc(S(=O)(=O)NC(=O)NN2CC3CCCC3C2)cc1 (configuration not stated) | – | 5.67 (inactive) | – | – | – | – | 0.7% (inactive) | 1.2 | – | – | – | – | –
Oc1ccc(C2CNCCc3c2cc(O)c(O)c3Cl)cc1 (configuration not stated) | 0.145 h (inactive) | – | 97.3% (inactive) and 13% (inactive) | 74.7% and 61% | -3% (inactive) | 0.9 (inactive) | 1.1% (inactive) | 7.9 | 0.73 (active) | -1.98% (inactive) | -7.03% (inactive) | 0.87 (inactive) | 0.0254 (inactive)
NC1CCN(c2cccc(Cl)n2)CC1 | -0.02 h (inactive) | – | 103% (inactive) | 71.3% | -6% (inactive) | 1 (inactive) | -1.8% (inactive) | 1.1 | 2.95 (active) | -1.19% (inactive) | 133% (active) | 0.9 (inactive) | -0.326 (inactive)
CN1CCN(C(c2ccccc2)c2ccccc2)CC1 | – | 4.58 (inactive) | – | – | – | – | -2.3% (inactive) | -0.3 | – | – | – | – | –
CNCC(O)c1ccc(O)c(O)c1 (configuration not stated) | -0.055 h (inactive) | – | 40.1% (inactive) | 89% | 0% (inactive) | 1 (inactive) | -1.1% (inactive) | -0.9 | 1.02 (inactive) | -1.36% (inactive) | 15.5% (inactive) | 1.02 (inactive) | –
Cc1c(Cl)cccc1Nc1ccccc1C(=O)O | – | 17.2 (inactive) | – | – | – | – | 1.9% (inactive) | 1.6 | – | – | – | – | –
NC/C=C/C(=O)O | -0.005 h (inactive) | – | – | – | -5% (inactive) | 1 (inactive) | 0.3% (inactive) | 1.6 | – | – | – | – | –
CCN(CC)CCNC(=O)c1ccc(NC(C)=O)cc1 | 0.01 h (inactive) | – | 46.9% (inactive) | 102% | -3% (inactive) | 1 (inactive) | -1.2% (inactive) | 1 | – | – | – | – | –
C[C@](N)(Cc1ccc(O)cc1)C(=O)O | -0.34 h (inactive) | – | – | – | -1% (inactive) | 0.9 (inactive) | -0.2% (inactive) | 4.5 | – | – | – | – | –
O=C(CCCN1CCN(c2ccccn2)CC1)c1ccc(F)cc1 | – | 14.6 (inactive) | – | – | – | – | 0.1% (inactive) | -1 | – | – | – | – | –
